Test results as given in PubChem BioAssay AID1159580 (chemical genetic matrix, 2015).
“And” between values parts separate entries of the source, which are not always exact repeats. Equal values may be shown once. About 2,000 (36%) of roughly 5,500 compounds were called active. Another 18% or so got no clear call; they are omitted. No stated cut-off is given here; in the data, active means normalized growth mostly below about 0.91 (no sharp cut-off); inconclusive means no clear call, values can overlap the other calls; inactive means mostly above about 0.92. The list shows a part of the results.

Test: chemical genetic growth profiling, strain panel (AID 1159580);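 further: tested at 20 µM; growth read once vehicle control cultures reached saturation at 30 °C; 1 = growth at the plate median or of vehicle wells; lower values mean less growth of the strain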
Details: S. cerevisiae deletion strains, growth OD

Measured: normalized growth

CC(=O)N[C@@H](Cc1c[nH]c2ccccc12)C(=O)O
inactive: locus YAL013W, strain DEP1, hits give low values 1.01 | locus YAL021C, strain ccr4, hits give low values 0.991 | locus YAL026C, strain drs2, hits give low values 0.978 | locus YAL030W, strain snc1, hits give low values 0.999 | locus YBL061C, strain skt5, hits give low values 0.975 | locus YBR009C, strain hhf1, hits give low values 1.03 | locus YBR021W, strain FUR4, hits give low values 0.998 | locus YBR023C, strain chs3, hits give low values 0.996 | locus YBR171W, strain sec66, hits give low values 0.977 | locus YBR229C, strain ROT2, hits give low values 1 | locus YBR231C, strain swc5, hits give low values 0.981 | locus YBR279W, strain paf1, hits give low values 0.982 | locus YCL011C, strain gbp2, hits give low values 0.982 | locus YCL016C, strain dcc1, hits give low values 0.97 | locus YCL029C, strain bik1, hits give low values 1.03 | locus YCL061C, strain MRC1, hits give low values 0.991 | locus YCL069W, strain vba3, hits give low values 0.979 | locus YCR088W, strain abp1, hits give low values 0.992 | locus YDL005C, strain med2, hits give low values 0.971 | locus YDL035C, strain GPR1, hits give low values 1.01 | locus YDL040C, strain nat1, hits give low values 0.983 | locus YDL074C, strain BRE1, hits give low values 1.03 | locus YDL101C, strain DUN1, hits give low values 1.02 | locus YDL134C, strain PPH21, hits give low values 0.987 | locus YDL185W, strain tfp1, hits give low values 1.01 | locus YDL192W, strain arf1, hits give low values 1.01 | locus YDR001C, strain nth1, hits give low values 0.992 | locus YDR069C, strain doa4, hits give low values 0.998 | locus YDR101C, strain arx1, hits give low values 1.01 | locus YDR137W, strain rgp1, hits give low values 0.968 | locus YDR150W, strain NUM1, hits give low values 1 | locus YDR159W, strain sac3, hits give low values 1.01 | locus YDR162C, strain NBP2, hits give low values 1.01 | locus YDR195W, strain ref2 0.942 | locus YDR297W, strain sur2, hits give low values 0.994 | locus YDR318W, strain mcm21, hits give low values 1.02 | locus YDR334W, strain swr1, hits give low values 0.981 | locus YDR335W, strain msn5, hits give low values 0.987 | locus YDR388W, hits give low values 1.03 | locus YDR392W, strain spt3, hits give low values 0.988 | locus YDR502C, strain sam2, hits give low values 1.02 | locus YEL003W, strain gim4, hits give low values 0.986 | locus YEL037C, strain rad23, hits give low values 0.986 | locus YEL061C, strain CIN8 (second series), hits give low values 0.985 | locus YEL061C, strain CIN8, hits give low values 1 | locus YER015W, strain faa2, hits give low values 0.991 | locus YER016W, strain bim1, hits give low values 0.953 | locus YER110C, hits give low values 1.02 | locus YER111C, strain swi4, hits give low values 0.971 | locus YER155C, strain BEM2 (second series), hits give low values 0.982 | locus YER155C, strain BEM2, hits give low values 0.997 | locus YER167W, strain BCK2, hits give low values 1.01 | locus YFR010W, strain ubp6, hits give low values 1 | locus YGL078C, strain dbp3, hits give low values 1.01 | locus YGL086W, strain mad1, hits give low values 1.02 | locus YGL167C, strain pmr1, hits give low values 0.983 | locus YGL173C, strain kem1, hits give low values 0.985 | locus YGL227W, strain vid30, hits give low values 0.984 | locus YGL240W, strain doc1, hits give low values 1.02 | locus YGL248W, strain PDE1, hits give low values 1.04 | locus YGL253W, strain hxk2, hits give low values 0.979 | locus YGR078C, strain PAC10, hits give low values 1.01 | locus YGR135W, strain pre9, hits give low values 1.03 | locus YGR229C, strain SMI1, hits give low values 1.01 | locus YGR252W, strain gcn5, hits give low values 1.02 | locus YHR013C, strain ard1, hits give low values 0.952 | locus YHR027C, strain rpn1, hits give low values 0.976 | locus YHR030C, strain SLT2, hits give low values 1 and 0.996 | locus YHR079C, strain IRE1 (second series), hits give low values 1.02 | locus YHR079C, strain IRE1, hits give low values 0.987 | locus YHR094C, strain hxt1, hits give low values 1.01 | locus YHR129C, strain ARP1, hits give low values 1 | locus YHR142W, strain chs7, hits give low values 0.977 | locus YHR200W, strain rpn10, hits give low values 1.02 | locus YIL066C, strain RNR3, hits give low values 1 | locus YIL073C, strain SPO22, hits give low values 1.04 | locus YIL125W, strain kgd1, hits give low values 1.01 | locus YIR030C, strain dcg1, hits give low values 1.02 | locus YJL092W, strain hpr5, hits give low values 0.986 | locus YJL095W, strain BCK1 (second series), hits give low values 0.996 | locus YJL095W, strain BCK1, hits give low values 1.05 and 0.998 | locus YJL115W, strain asf1, hits give low values 0.978 | locus YJL129C, strain trk1, hits give low values 0.956 | locus YJL134W, strain LCB3, hits give low values 1.01 | locus YJL154C, strain vps35, hits give low values 0.968 | locus YJL164C, strain tpk1, hits give low values 0.988 | locus YJL166W, strain qcr8, hits give low values 1.01 | locus YJL168C, strain set2, hits give low values 1.02 | locus YJL187C, strain SWE1 (second series), hits give low values 1.01 | locus YJL187C, strain SWE1, hits give low values 0.987 | locus YJR043C, strain POL32, hits give low values 1.03 | locus YJR066W, strain TOR1, hits give low values 0.901
